The results in this text go back to PubChem BioAssay.

For orientation: inhibition means the drop in the measured response relative to a control, in per cent.

Active and inactive are the calls of the source. Unless noted, no stated cut-off is given here; in the data, active means inhibition above about 33%; inactive means the rest.

The nature of assay [1]: StAR promoter reporter inhibitors, counter-screen for LRH-1 inverse agonist project, cell-based, luminescence, high throughput (AID 651611; in the data active means inhibition above about 28%). To be noted: StAR promoter luciferase reporter counterscreen, at 3.6 µM, hits give high values. A general note: Counterscreens check selectivity or assay interference.
Assay [2] deals with Nuclear receptor subfamily 5 group A member 2 (Homo sapiens) (UniProt O00482). Put plainly: NR5A2 activity suppression in reporter cells – cell-based, luminescence, confirmation (AID 651613; in the data active means inhibition above about 42%;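 further: HEK293T cells co-transfected with LRH-1 and StAR promoter luciferase reporter; 0% = vehicle wells and 100% = parental cells lacking receptor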). To be noted: cell-based LRH-1 luciferase reporter, inverse agonism; at 3.6 µM; hits give high values.
Assay [3] deals with Steroidogenic factor 1 (Homo sapiens) (UniProt Q13285). Kind of assay: inverse agonism at SF1 nuclear receptor – cell-based, luminescence, high throughput, counter-screen for LRH-1 inverse agonist project (AID 651614; in the data active means inhibition above about 44%;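 further: cells cotransfected with StAR promoter reporter and SF1 expression vector; 0% = vehicle on cells with receptor and 100% = vehicle on cells lacking receptor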). The following applies: cell-based SF1 luciferase reporter, at 3.6 µM, hits give high values.
A short description of assay [4]: compounds suppressing VP16-driven luciferase signal – cell-based, luminescence, high throughput, counter-screen for LRH-1 inverse agonist project (AID 651615). To be noted: Gal4-VP16 luciferase reporter cells, at 3.6 µM, hits give high values.

Sequence of Nuclear receptor subfamily 5 group A member 2 (Homo sapiens) (O00482 whole entry, looked up): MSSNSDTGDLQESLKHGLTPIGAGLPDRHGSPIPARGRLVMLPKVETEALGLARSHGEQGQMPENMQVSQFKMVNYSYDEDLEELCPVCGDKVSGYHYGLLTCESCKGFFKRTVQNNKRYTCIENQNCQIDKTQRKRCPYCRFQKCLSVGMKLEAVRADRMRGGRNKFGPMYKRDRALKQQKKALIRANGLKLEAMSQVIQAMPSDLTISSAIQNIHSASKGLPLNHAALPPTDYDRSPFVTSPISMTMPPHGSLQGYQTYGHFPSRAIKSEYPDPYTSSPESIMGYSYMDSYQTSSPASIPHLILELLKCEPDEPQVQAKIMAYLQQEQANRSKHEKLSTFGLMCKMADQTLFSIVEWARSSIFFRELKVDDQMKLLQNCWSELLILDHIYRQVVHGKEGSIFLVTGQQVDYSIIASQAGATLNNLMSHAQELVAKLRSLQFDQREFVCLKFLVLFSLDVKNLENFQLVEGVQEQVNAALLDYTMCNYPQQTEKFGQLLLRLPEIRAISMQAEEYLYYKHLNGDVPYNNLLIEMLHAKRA
Sequence of Steroidogenic factor 1 (Homo sapiens) (Q13285 whole entry, looked up, the tested form may be a part): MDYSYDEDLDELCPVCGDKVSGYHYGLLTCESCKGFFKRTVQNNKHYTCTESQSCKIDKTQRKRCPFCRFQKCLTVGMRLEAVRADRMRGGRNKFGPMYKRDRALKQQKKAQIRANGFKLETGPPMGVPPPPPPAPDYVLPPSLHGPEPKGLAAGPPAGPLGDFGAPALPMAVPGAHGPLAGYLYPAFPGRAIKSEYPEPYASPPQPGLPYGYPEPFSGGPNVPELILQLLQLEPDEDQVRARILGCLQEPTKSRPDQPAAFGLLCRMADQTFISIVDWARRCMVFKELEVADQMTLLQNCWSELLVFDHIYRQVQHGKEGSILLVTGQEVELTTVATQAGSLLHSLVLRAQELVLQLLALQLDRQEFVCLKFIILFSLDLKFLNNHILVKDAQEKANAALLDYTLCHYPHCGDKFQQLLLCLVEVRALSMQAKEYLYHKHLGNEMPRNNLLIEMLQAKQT

Turning to `O=C(c1ccco1)N1CCCC(N2CCN(c3cccc(C(F)(F)F)c3)CC2)C1` (stereo unspecified), the inhibition was -1.93% (inactive) in assay [1], 51% (active) in assay [2], 47.7% (active) in assay [3] and 11.1% (inactive) in assay [4].
Taken in the same sequence, the figures for `O=C(Nc1cc(Cl)ccc1-n1cncn1)c1ccc([N+](=O)[O-])s1` were 23.2% (inactive), 68.4% (active), 69.2% (active) and -10.3% (inactive).
Taken in the same sequence, the figures for `COc1ccc(/C=N/OCC(=O)NC(c2ccccc2)c2ccccc2)cc1OC` were 30.5% (active), 72.7% (active), 66.4% (active) and 54.7% (active).
Turning to `N#CC1=C(N2CCOCC2)/C(=C\c2ccccc2)CC1`, the inhibition is 14.8% (inactive) in assay [1], 51.9% (active) in assay [2], 46.6% (active) in assay [3] and 8.41% (inactive) in assay [4].
With `CCN(CC)c1ccc(C2=NNC(=O)CC2C)cc1[N+](=O)[O-]` (stereo unspecified), the inhibition in assay [1] is -14.3% (inactive); in assay [2] it was 17% (inactive); in assay [3], 21.7% (inactive); in assay [4], -1.3% (inactive).
Taken in the same sequence, the figures for `CC(=O)Nc1ccc(NC(=O)COC(=O)c2ccc([N+](=O)[O-])o2)cc1` were 12.7% (inactive), 60.1% (active), 51.9% (active) and -5.51% (inactive).
For the compound `COc1cccc(C2c3cc4c(cc3OC(N3CCCC3)C2C)OCO4)c1O` (stereo unspecified), the inhibition is 55% (active) in assay [1], 64% (active) in assay [2], 73.2% (active) in assay [3] and 21.9% (inactive) in assay [4].
Taken in the same sequence, the figures for `CN(Cc1cccs1)c1nc(-c2cccnc2)nc2ccccc12` were 9.82% (inactive), 54.4% (active), 43% (active) and 5.14% (inactive).
Taken in the same sequence, the figures for `CCC(C)n1c(SCC(=O)NCCc2ccc(S(N)(=O)=O)cc2)nc2ccsc2c1=O` (stereo unspecified) were 10.6% (inactive), 48.7% (active), 52.6% (active) and -3.41% (inactive).
